Compound activity (PubChem)
A selection: hits, their analogues and other compounds. The true share with any hit is near 11%.
Pf growth 48h: P. falciparum growth inhibition at 48 hours (one generation). P. falciparum luciferase growth in erythrocytes, 48 h. Potency, µM (titrated, usually from 28.7 µM), without a hit: at the highest dose activity change, negative = inhibition, usual class: inhibitors. actives 5.9% (n = 310,000). AID 504832; further: on the % scale 0 is the no-effect control and ±100 the full control effect
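Luciferase-expressing P. falciparum in infected erythrocytes (2% hematocrit, 0.1% parasitemia final) in RPMI 1640/0.5% Albumax were exposed to compound for 48 hours at 37 C, 5% CO2; growth read as luminescence.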
AMA1 RON2 block: disrupts binding of P. falciparum AMA1 to RON2 | AlphaScreen AMA1-biotinylated RON2 peptide binding | Potency, µM (top dose mostly 58.2 µM), inactives show at the highest dose activity change, negative = inhibition, most hits filed as inhibitors | actives 0.2% (n = 360,000) | AID 720542;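 further: 0% = vehicle wells and -100% = peptide control; nearly all actives have a fitted effect of over 45% in size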
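AMA1 (3D7) with his tag at 25 nM final met compounds first, then biotinylated RON2 peptide at 25 nM; detection used donor plus acceptor beads, 10 µg/mL apiece, read by AlphaScreen after 30 min at room temperature.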
Pf growth 96h: P. falciparum growth inhibition at 96 hours | P. falciparum luciferase reporter growth, 96 h | Potency, µM (top dose mostly 28.7 µM), without a hit: at the highest dose activity change, negative = inhibition, usual class: inhibitors | actives 6.9% (n = 320,000); further: on the % scale 0 is the no-effect control and ±100 the full control effect
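Luminescence readout: decreased luciferase signal marks inhibited growth of reporter-expressing P. falciparum in infected red cells (2% hematocrit, 0.05% parasitemia final), exposed to compound two generations (96 h, 37 C, 5% CO2).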
Sm TGR block: blocks Schistosoma mansoni thioredoxin glutathione reductase; Potency, µM (titrated, usually from 114 µM), for the others: top-dose activity change, negative = inhibition, most hits filed as inhibitors; actives 3% (n = 360,000); Q962Y6; purified TGR, DTNB reduction, TNB absorbance 405 nm; AID 485364; further: on the % scale 0 is the no-effect control and ±100 the full control effect; nearly all actives have a fitted effect of over 60% in size
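TGR 20 nM + NADPH 100 uM (dispensed conc.), cpd preinc 15 min RT; start with NADPH (500 uM addition) then DTNB (15 mM addition). Kinetic TNB absorbance, 405 nm filter. Four-parameter Hill fit across titration.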
NS1 inh: blocks influenza NS1 protein function; actives 0.4% (n = 270,000); AID 2326; Potency, µM (doses to about 46.1 µM), for inactives: at the top dose activity, positive = more growth; calls by dose curve; further: actives are rising curves; nearly all actives have a fitted effect of over 50% in size
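Read-out: OD600 growth recovery of NS1-expressing budding yeast. Cells grown overnight at 30C in -URA glucose medium, washed, resuspended and diluted 1:100 in 2% galactose assay medium, pH 6.0. Same strain lacking NS1 served as positive control.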
* = called active by the depositor; ? = inconclusive; nt = no result given; [ ] = remark or other dose. Unless noted, the call rests on the fitted dose curve; in most records, active means well fitted curve in the direction sought with a large enough effect; inconclusive means small, poorly fitted or top-dose-only effect, or another doubt; inactive means no such curve, though single readings can be large; an effect the other way counts as inactive or inconclusive. Potency means the concentration at half of the fitted maximal effect.

SMILES	Pf growth 48h	AMA1 RON2 block	Pf growth 96h	Sm TGR block	NS1 inh
Nc1cc(=O)[nH]c(SCC(=O)Nc2ccc(S(=O)(=O)N3CCCC3)cc2)n1	nt	-9%	nt	nt	nt
O=C(NCc1ccco1)/C(=C/c1ccco1)NC(=O)c1ccco1	-6%	8%	2%	25µM*	nt
Nc1ccc(N2CCOCC2)c2nonc12	1%	3%	12µM*	?	3%
COc1ccc(CN(C(=O)c2oc3cc(C)c(C)cc3c2C)C2CCS(=O)(=O)C2)cc1OC (stereo not given)	?	-4%	2.9µM*	-10%	-12%
COC(=O)c1ccc(C2=NOC(C)(c3nnc(-c4cccc(Cl)c4)o3)C2)cc1 (stereo not given)	nt	2%	nt	nt	nt
COc1ccccc1CNC(=O)CN1C(=O)CSc2ccc(S(=O)(=O)N3CCCC3)cc21	13µM*	1%	?	-3%	nt
CSC1=NC(NCCCO)c2c(sc3c2CC(C)(C)OC3)N1 (stereo not given)	?	6%	9.3µM*	-15%	2%
COc1cc(O)c(C(CC(=O)N2CCOCC2)c2ccc(N(C)C)cc2)c(OC)c1 (stereo not given)	?	-15%	79%	?	-17%
O=C(c1ccc(OC2CCN(C(=O)C3CC3)CC2)cc1)N(CCO)Cc1ccccc1	-8%	-1%	13%	4%	3%
COc1ccc(Cl)cc1Nc1nc(-c2sc(NC(=O)CC(C)C)nc2C)cs1	10µM*	-5%	9.3µM*	3%	0%
COc1ccc(CCN(C(=O)C(F)(F)F)C(C(=O)NC2CCCCC2)c2ccc(C)s2)cc1 (stereo not given)	?	-3%	8.3µM*	7%	7%
COC(=O)c1sccc1S(=O)(=O)N1CCCC(N(C)CCc2ccccn2)C1 (stereo not given)	-6%	4%	?	-21%	2%
O=C(CCNC(=O)c1ccc(Br)cc1)OCc1ccccc1Cl	-12%	32%	21%	8%	nt
CCn1cc(C(=O)NCCCO)c(=O)c2cc(F)c(N3CCN(C)CC3)cc21	5%	5%	?	-7%	4%
Cc1ccc(CCN2CC(C(=O)NCCCN(C)Cc3ccccc3)CC2=O)cc1 (stereo not given)	24%	3%	73%	-4%	-12%
CC(=O)NCCNc1nc2cc(-c3cc(F)ccc3C)sc2c(=O)n1C	nt	3%	nt	nt	nt
COc1cccc(C(Nc2ccccn2)c2oc(CO)cc(=O)c2O)c1 (stereo not given)	13%	-19%	-18%	3.2µM*	nt
CCOC(=O)c1c(C)oc2c1cc(NS(=O)(=O)c1ccc(C)cc1)c1ccccc12	nt	nt	nt	-1%	nt
CCC1=C2CC[C@H]3C(=O)N(C)C(=O)[C@H]3[C@H]2[C@@]2(Cc3ccccc3)C(=NCCOC)OC(=O)N2C1=O	37%	17%	40%	3%	4%
CCN(CC)CCn1c(SCC(=O)NCc2ccco2)nc2c(sc3ccccc32)c1=O	?	4%	nt	32µM*	3%
Cc1cc(NC(=O)c2ccccc2)n(-c2ccccc2)n1	-6%	5%	1.9µM*	15%	2%
O=C(C1CCN(S(=O)(=O)c2ccccc2)CC1)N1CCCCCC1	4%	-3%	?	-20%	11%
COc1ccc2c(c1)C(c1ccccc1)NC(=O)C2 (stereo not given)	5%	4%	79%	-23%	nt
CCC(=O)Nc1cccc(C2=NN(c3ccccc3)C(c3ccc(OC)cc3)C2)c1 (stereo not given)	?	54%	13µM*	8%	4%
COC(=O)[C@@]12CCCN1[C@H](c1ccc(-c3cccc(Cl)c3)c(OC)c1)[C@H]1C(=O)N(C)C(=O)[C@H]12	2.3µM*	-24%	0.33µM*	?	nt
SMILES	Pf growth 48h	AMA1 RON2 block	Pf growth 96h	Sm TGR block	NS1 inh
COc1ccccc1NC(=S)NC(=O)C1CC1	4%	1%	15%	?	-2%
Cc1cccc(CSc2nc3c(c(-c4cccs4)c2C#N)CN(C)CC3)c1	?	-8%	?	-29%	22%
Cc1ccc(Cc2nc3ccccc3nc2SCC(=O)Nc2ccc3c(c2)OCO3)cc1	nt	nt	nt	4%	nt
COC(=O)c1ccc(CS(=O)(=O)c2ccc(C)cc2)o1	21%	11%	?	11µM*	3%
Cc1nn(-c2nnc(NCc3ccccc3)nn2)c(C)c1Br	0.59µM*	-17%	0.33µM*	-28%	-36%
CS(=O)(=O)c1ccc(C(=O)Nc2cccc(-c3nc4ccccc4[nH]3)c2)cc1	?	-2%	?	-3%	2%
Cc1nn(CCC#N)c(C)c1Oc1ccccc1O	69%	-6%	-9%	11%	-12%
